Efflux pump inh: inhibitors of Candida efflux pumps in yeast, primary screen, S. cerevisiae, Nile Red, multiplex. inhibition, % at 10 µM. AID 485275, 2010. 330,000 compounds, 0.44% hits. S. cerevisiae Candida pump triplex;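 active = plate passing quality check with inhibition over a set limit, or well fluorescence over plate mean plus 4 SD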;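 also: Nile Red retained in pooled yeast measured as flow cytometry median fluorescence; 0% = buffer negative control and 100% = Enniatin B positive control; higher means more Nile Red kept so more efflux inhibition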
HDAC3 inhib: HDAC3 deacetylase inhibitors, primary screen, biochemical, fluorescence, cell-free homogeneous | recombinant HDAC3, fluorogenic peptide/trypsin coupled | inhibition, % at 8.3 µM | 320,000 compounds, 0.15% hits | AID 2718, 2010; in the data active = inhibition above about 26%, passing the limit was not always enough
ALR H2O2 inh: inhibitors of human ALR sulfhydryl oxidase, primary screen, biochemical, H2O2 detection, HRP-luminol luminescence, single point; FAD-linked sulfhydryl oxidase ALR (Homo sapiens), P55789; purified ALR, DTT oxidation; inhibition, % (no concentration beside the values); 290,000 compounds, 3.8% hits;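 active = mean replicate inhibition above about 79%, with every replicate also reaching it, limit read from the data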
Target sequence (P55789 whole entry, looked up): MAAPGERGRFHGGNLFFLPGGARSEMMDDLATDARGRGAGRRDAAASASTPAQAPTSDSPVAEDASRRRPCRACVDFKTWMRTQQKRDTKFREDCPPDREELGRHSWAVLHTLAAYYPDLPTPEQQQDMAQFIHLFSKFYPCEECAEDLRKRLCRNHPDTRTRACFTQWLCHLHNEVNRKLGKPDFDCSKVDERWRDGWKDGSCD
Rtt109 HAT inh: inhibitors of C. albicans Rtt109/Vps75 HAT, primary screen, biochemical, ThioGlo CoA-SH fluorescence, plate reader. Histone acetyltransferase RTT109 (Candida albicans (strain SC5314 / ATCC MYA-2876)), …. purified Rtt109/Vps75, 4 h. inhibition, % at 34.9 µM. 330,000 compounds, 0.16% hits. AID 540336, 2011;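 active = inhibition of at least 50% in every replicate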
Target sequence (Q5AAJ8 whole entry, looked up): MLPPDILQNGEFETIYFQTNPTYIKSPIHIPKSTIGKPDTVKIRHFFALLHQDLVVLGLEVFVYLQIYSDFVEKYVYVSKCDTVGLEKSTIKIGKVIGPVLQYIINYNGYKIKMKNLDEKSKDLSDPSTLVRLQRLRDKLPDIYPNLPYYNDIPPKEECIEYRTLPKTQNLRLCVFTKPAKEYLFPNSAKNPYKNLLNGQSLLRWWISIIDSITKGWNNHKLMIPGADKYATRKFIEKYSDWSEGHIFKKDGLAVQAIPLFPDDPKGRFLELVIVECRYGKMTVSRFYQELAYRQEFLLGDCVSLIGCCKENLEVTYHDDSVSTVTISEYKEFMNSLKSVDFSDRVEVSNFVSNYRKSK
GRK2 aptamer HTS: compounds blocking aptamer binding on GRK2 – biochemical, human GRK2, bead flow cytometry, HTS, primary screen; Beta-adrenergic receptor kinase 1 (Homo sapiens), P25098; FAM-aptamer displacement from GRK2; inhibition of aptamer binding, % at 10 µM; 330,000 compounds, 0.59% hits; AID 488847, 2010;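 active = inhibition of aptamer binding above 40%, roughly 3 SD of noise, on plates passing a quality check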;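 also: median bead fluorescence of bound FAM aptamer so fluorescent compounds give negative values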
Rce1 inhib: yeast Rce1p protease inhibitors, primary screen, biochemical, fluorescence, cell-free homogeneous; yeast membranes, quenched prenylated peptide cleavage fluorescence; calls only; AID 2563, 2010; CAAX prenyl protease 2 (Saccharomyces cerevisiae (strain ATCC 204508 / S288c)), Q03530; 290,000 compounds, 0.27% hits;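 active = fall in fluorescence gain of 50% or more versus controls, with final raw signal at or below 3038400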;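 also: plate controls were neutral control wells for no effect and wells lacking membranes for full effect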
GRK2 CP1: GRK2 aptamer-displacing inhibitors, retest, confirmation, biochemical, cherry pick 1, bead flow cytometry | shares compounds with GRK2 aptamer HTS | AID 504451, 2011 | aptamer displacement, % at 10 µM | 2,000 compounds, 4% hits | bead-bound GRK2, FAM-aptamer displacement;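 active = aptamer displacement above 40%, near three times the noise of non-fluorescent compounds, on plates passing quality checks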;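 also: negative values mostly reflect intrinsic compound fluorescence rather than true enhancement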
Aptamer quench SP: counter-screen for GRK2 aptamer inhibitors: fluorescent aptamer quenchers | shares compounds with GRK2 aptamer HTS | Carboxyfluorescein RNA aptamer on beads, flow cytometry quenching; stronger effect = lower value | fluorescence response (% of DMSO), % at 10 µM | 2,000 tested, under 10 active | AID 504580;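 active = compounds that quench the bead-bound fluorescent RNA probe, cutting fluorescence to under half of the solvent control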;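 also: counterscreen run without GRK2 so only probe quenching by compound is measured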
GRK2 confirm 2: GRK2 aptamer-displacing inhibitors, hit retest, confirmation, biochemical, cherry pick 2, bead flow cytometry. shares compounds with GRK2 aptamer HTS. bead-bound GRK2, FAM-aptamer displacement. inhibition of aptamer binding, % at 10 µM. 360 tested, under 10 active. AID 504782, 2011;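 active = inhibition of aptamer binding above 40%, about triple the noise seen with nonglowing compounds, on plates passing quality control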;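 also: negative values mostly come from compounds that fluoresce themselves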
FAM quench SP: quenches fluorescent RNA aptamer, GRK2 hit artifact; fluorescence response vs DMSO, % at 10 µM; carboxyfluorescein RNA aptamer beads, flow cytometry quenching; stronger effect = lower value; 360 tested, under 10 active; shares compounds with GRK2 aptamer HTS;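 active = response vs DMSO under 50%, meaning signal dropped by over half, treated as fluorescence quencher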;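 also: labelled aptamer on streptavidin beads without GRK2 as a quench counter-screen; 100% = bead fluorescence of DMSO wells and lower means quenching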
Active calls of the source: *; i = inactive; ? = inconclusive; / = not tested or not shown. A selection: hits, their analogues and other compounds. The true share with any hit is near 4.5%.

SMILES	Efflux pump inh	HDAC3 inhib	ALR H2O2 inh	Rtt109 HAT inh	GRK2 aptamer HTS	Rce1 inhib	GRK2 CP1	Aptamer quench SP	others
COc1cc([N+](=O)[O-])ccc1NC(=S)NNC(=O)CCC(=O)Nc1ccccc1Cl	-0.2	-7.2	67.5	0.4	3.0	i	/	/
CCCCN1C(C(=O)Nc2ncccn2)=C(O)c2ccccc2S1(=O)=O	0.2	6.5	18.7	1.7	4.0	i	-0.8	95.9
Cc1c(Cl)c([N+](=O)[O-])nn1CCCC(=O)N1CCN(c2ccccc2)CC1	0.2	0.4	?	1.6	6.0	i	/	/
O=C(Nc1ccc(OC(F)F)cc1)c1cc(S(=O)(=O)N2CCCCC2)ccc1N1CCOCC1	-0.3	/	/	13.0	4.0	/	/	/
Cc1nc2cc(Cc3ccccc3)ccc2o1	/	/	/	-5.1	/	/	/	/
CN(C)c1ccc2nc3ccc(=[N+](C)C)cc-3sc2c1	0.2	5.4	99.1*	17.2	57.0*	i	32.0	59.1
Cc1ccc(NC(=O)CN(C)CC(=O)Nc2ccc(N3CCOCC3)cc2)c(C)c1	-0.2	-1.7	37.3	0.7	2.0	i	1.4	93.5
COC(=O)Cc1c(O)ccn(C2CC2)c1=O	0.0	-5.0	-14.0	11.8	75.0*	i	-7.1	101.7
CCOC(=O)c1ccc(N2C(=O)C3CCCN3C2=S)cc1 (centres undefined)	-0.1	2.4	/	5.3	42.0*	/	/	/	GRK2 confirm 2=-2.1;FAM quench SP=103.0
CN(C)c1ccc2c(c1[N+](=O)[O-])Cc1ccccc1-2	/	/	/	-6.9	/	/	/	/
NC(=O)c1ccsc1NC(=O)CS(=O)(=O)c1ccc(F)cc1	0.8	0.7	29.2	0.3	0.0	i	/	/	GRK2 confirm 2=9.2;FAM quench SP=100.0
CC1CN(C(=O)N2c3ccccc3Sc3ccccc32)C(C)CC1=O (centres undefined)	-0.1	4.2	67.7	8.9	0.0	i	/	/
CCc1c(O)nc(SCC(=O)NCc2ccco2)[nH]c1=O	0.0	6.0	97.9*	-5.4	11.0	i	/	/	GRK2 confirm 2=0.8;FAM quench SP=107.0
COc1cccc(/C=N/NC(=O)CCn2nnc3ccccc32)c1	0.0	5.0	19.3	0.3	2.0	i	/	/
CCCCCCCCCCCCN1[C@@H](CC(C)=O)c2cc(C(F)(F)F)ccc2S1(=O)=O	/	-5.8	-4.4	-7.7	/	i	/	/
COc1ccc(NC(=O)N2CCCC2C(=O)NCc2cccs2)cc1 (centres undefined)	-0.2	-4.2	-8.0	-1.1	0.0	i	/	/
O=C(COC(=O)c1cccc(Cl)c1)Nc1cccc(S(=O)(=O)NC2=NCCC2)c1	0.0	3.0	2.6	9.7	0.0	/	-0.5	93.8
COc1ccccc1C1c2[nH]c3ccccc3c2C[C@H]2C(=O)N(C3CCN(Cc4ccccc4)CC3)CC(=O)N12 (some centres undefined)	-0.2	-5.6	-11.4	-1.8	0.0	i	-28.6	97.4
O=C(CSc1n[nH]c(-c2ccc(Br)cc2)n1)N1CCOCC1	0.4	-4.7	15.3	7.7	20.0	/	-1.9	100.8
Cc1ccc(CNC(=O)CC(C)S(=O)(=O)c2ccc3c(c2)NC(=O)C(C)S3)cc1 (centres undefined)	-0.1	1.8	-5.3	-5.2	3.0	i	/	/	GRK2 confirm 2=0.7;FAM quench SP=100.0
O=C(Cn1c(=O)c2cccn2c2ccc(F)cc21)NCCCN1CCN(c2ccccc2F)CC1	0.0	-8.1	-1.3	49.9	0.0	i	-32.3	98.2
CCCOc1ccc(CN(C(=O)c2cccc(OC)c2)C2CCS(=O)(=O)C2)cc1 (centres undefined)	-0.1	0.1	-4.2	2.7	99.0*	i	1.5	96.8
CN(CCO)c1ccc(C=NNc2ccc([N+](=O)[O-])cc2S(=O)(=O)Nc2ccccc2C(=O)O)cc1	0.3	?	99.0*	/	35.0	/	11.5	100.8
Cc1ccc2c(=O)n3c(nc2c1)C(CC(C)C)NC(=O)c1ccc(Cl)cc1-3 (centres undefined)	-0.3	3.4	-2.7	/	2.0	/	/	/
OC[C@@H](O)[C@H](O)C(/C=N/Nc1ccccc1)=N\Nc1ccccc1	-0.3	/	98.8*	6.4	40.0	i	0.3	96.2
SMILES	Efflux pump inh	HDAC3 inhib	ALR H2O2 inh	Rtt109 HAT inh	GRK2 aptamer HTS	Rce1 inhib	GRK2 CP1	Aptamer quench SP	others
O=C(COc1ccc(C2SCCS2)cc1)NNC(=O)C(Cl)Cl	0.0	18.5	-25.7	-6.3	46.0*	i	2.3	104.8
Cc1cc(NS(=O)(=O)c2c(C(=O)N3CCOCC3)c(C)n(C)c2C)ccc1Br	0.0	1.4	-0.9	-6.1	45.0*	i	-3.9	103.4
Cc1ccc(NC2=C(Cl)C(=O)OC2OC(=O)c2ccc(C)cc2)cc1 (centres undefined)	0.0	7.4	9.2	1.7	0.0	i	/	/
COC(=O)C(Cc1ccccc1)NC(=O)CC(C)CC(=O)Nc1ccc(C)cc1 (centres undefined)	0.2	0.0	-3.6	-2.0	46.0*	i	1.1	99.8
Cn1ncc(N=Cc2c(O)ccc3ccccc23)c1C(=O)N1CCOCC1	-0.3	-7.6	-8.9	-0.6	2.0	i	/	/
Cc1ccc(S(=O)(=O)C2(C(=O)NC3CCCC3)CC2)cc1	-0.4	-8.1	0.6	3.2	0.0	i	/	/	GRK2 confirm 2=-27.8;FAM quench SP=103.0
O=C(NN1C(=O)/C(=C/C=C/c2ccco2)SC1=S)c1ccccc1O	2.0*	1.8	69.4	70.0*	39.0	i	3.2	97.8

Screening results as filed in PubChem BioAssay.
